Measurements taken from PubChem BioAssay AID1240 (Sanford-Burnham Center for Chemical Genomics, 2008).
Out of some 50,000 compounds screened, about 800 (1.6%) showed an effect of 50% or more. Only a selection was taken, and strong results are over-represented in it overall.

What follows are compounds tested against Bcl-2-like protein 10 (Homo sapiens) (UniProt Q9HD36) (assay: TR3 peptide-Bcl-B binding displacers, biochemical primary FP assay, phenotype converters (AID 1240;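 note: 0% = Bcl-B with tracer peptide and DMSO and 100% = tracer peptide lacking Bcl-B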)). Details: GST-Bcl-B / FITC-TR3 peptide fluorescence polarization; stronger effect = higher value; compound at 3.75 mg/L.
Bcl-2-like protein 10 (Homo sapiens), sequence (Q9HD36 whole entry, looked up): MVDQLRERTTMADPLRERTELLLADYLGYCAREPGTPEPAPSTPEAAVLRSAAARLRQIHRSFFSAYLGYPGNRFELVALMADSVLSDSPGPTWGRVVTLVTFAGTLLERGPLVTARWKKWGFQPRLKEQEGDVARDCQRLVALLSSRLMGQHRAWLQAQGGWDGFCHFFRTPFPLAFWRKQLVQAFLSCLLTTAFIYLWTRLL
`CC(=O)Oc1cccc(/C=C2\C=C(c3ccc(C)cc3)OC2=O)c1` was tested, and the displacement was 7%.
`CN(C)c1ccc(NS(=O)(=O)c2ccccc2[N+](=O)[O-])cc1` was tested, and the displacement was 9.8%.
`COc1ccc(C(=O)N=Nc2c(O)[nH]c3c(C)cc([N+](=O)[O-])cc23)cc1` showed a displacement of 115%.
`CC(/C=C/c1ccc(N(C)C)cc1)=N\N=C(/N)SC1CC(=O)N(c2ccc(F)cc2)C1=O` (stereo not drawn) gave a displacement of -8.3%.
`N/C(=N\OC(=O)c1ccc(Cl)c([N+](=O)[O-])c1)c1ccccc1` showed a displacement of -3.2%.
`O=C1c2ccccc2C(=O)c2c(NCCO)ccc(NCCO)c21` showed a displacement of 46.4%.
Compound `N#CC(C#N)=Cc1ccc(-c2ccc(Cl)c(C(=O)O)c2)o1` has a displacement of 0.6%.
Work on `COc1ccc(/C=C2/SC(N)=NC2=O)c(OC)c1` yielded a displacement of -3.2%.
In the case of `O=C1NC(=Nc2cccc(O)c2)S/C1=C\c1ccc(F)cc1`, the displacement is reported as 75.8%.
With `O=C1C(C=NCc2ccc(Cl)c(Cl)c2)=C(O)c2ccccc21` the displacement was 2.5%.
In the case of `COc1cc(OC)cc(C(=O)Nc2cccc(-c3nc4ncccc4o3)c2C)c1`, the displacement is reported as 5.6%.
`C=CCc1ccccc1OCCOc1ccc(/C=c2\sc3nc4ccccc4n3c2=O)cc1OCC` showed a displacement of 100%.
Compound `CCc1ccc(NC(=O)CC2Nc3ccccc3NC2=O)cc1` (stereo not drawn) has a displacement of -35.7%.
With `COc1ccc(N2C(=O)/C(=C/c3ccc(-c4ccc(C(=O)O)cc4)o3)C(=O)NC2=S)cc1` the displacement was -28.2%.
Work on `Cc1ccc(-c2nnc3s/c(=C\c4ccccc4Cl)c(=O)n23)cc1` yielded a displacement of 30.3%.
With `COc1ccc(-c2nc(=S)c3c(n2Cc2ccccc2)CCCC3)cc1` the displacement was 10.1%.
`Cc1cccn2c(=O)c(C=O)c(N3CCCCC3)nc12` showed a displacement of 3.9%.
Compound `COc1ccc(C(=O)N=Nc2c(O)[nH]c3c(C)cc(Br)cc23)cc1` has a displacement of 3%.
`O=C1CS/C(=N/N=C/c2c3ccccc3cc3ccccc23)N1` was tested, and the displacement was -1.8%.
With `Cc1ccnc(N2C(=O)c3ccc(C(=O)O)cc3C2=O)c1` the displacement was 1.9%.
`Cc1cc(/C=C2/C(=O)NC(=O)N(c3ccccc3)C2=O)c(C)n1-c1ccccc1` gave a displacement of 30.8%.
`Cc1ccc(N2C(=O)NC(=O)/C(=C\c3ccc(-c4ccc([N+](=O)[O-])cc4Cl)o3)C2=O)cc1` gave a displacement of 87.2%.
For `O=C1NC(=O)N(c2ccc(Cl)cc2)C(=O)/C1=C/c1ccc(O)c(Br)c1`, the displacement was -8.4%.
`COc1ccc(C2SCC(=O)N2CCc2ccc(OC)c(OC)c2)c(OC)c1` (stereo not drawn) gave a displacement of -6.4%.
For `Cc1cccc(NC(=O)c2c(NC(=O)C(C)(C)C)sc3c2CCC3)c1`, the displacement was -2.3%.
With `CC(=O)N(c1ccc(Br)cc1)C1SC(=O)N(c2cccc(C)c2)C1=O` (stereo not drawn) the displacement was -0.5%.
In the case of `CCOC(=O)/C(C#N)=C\c1ccc(F)cc1`, the displacement is reported as 2.3%.
With `O=C(/C=C/c1cccc([N+](=O)[O-])c1)Nc1ccc(-c2nc3ccccc3o2)cc1` the displacement was -5.2%.
`COc1cc(-c2ccccc2)nc(N)n1` was tested, and the displacement was -5.4%.
`O=C(Nc1ccc2c(c1O)C(=O)c1ccccc1C2=O)c1ccccc1` gave a displacement of 12.7%.
With `O=C1/C(=C/c2ccc(Br)o2)Sc2ccccc21` the displacement was 92.7%.
`N#C/C(=C\c1ccc(-c2ccc3c(c2)COC3=O)o1)C(N)=O` showed a displacement of -10.4%.
Work on `COc1cc(OC)c(OC)cc1/C=N/NC(=O)CSc1nc2ccccc2[nH]1` yielded a displacement of 0.1%.
With `CCOC(=O)C1=C(C)N=c2s/c(=C\c3ccc(Br)o3)c(=O)n2C1c1ccc(F)cc1` (stereo not drawn) the displacement was 11.2%.
For `N/C(=N\c1nc2ccccc2o1)NC(=O)c1ccc(F)cc1`, the displacement was 1.4%.
`COc1ccc(OC)c(/C=C2\SC(N3CCCC3)=NC2=O)c1` showed a displacement of -16.2%.
`OCCNCCOc1cccc(Cl)c1Cl` gave a displacement of 2.8%.
In the case of `Cc1oc2ccc(OC(C)C(=O)O)cc2c1C(=O)O` (stereo not drawn), the displacement is reported as 14.7%.
`Cc1nnc(C)n1/N=C/c1ccc(O)c(O)c1` was tested, and the displacement was 15.9%.
`COc1cccc(/C=C2/SC(=S)N(CCC(=O)Nc3c(C)n(C)n(-c4ccccc4)c3=O)C2=O)c1` was tested, and the displacement was 7.7%.
`O=C(CSc1nc2sc3c(c2c(=O)[nH]1)CCCC3)NCc1ccccc1` was tested, and the displacement was -18.5%.
For `COC(=O)C1=C(C)N(c2ccccc2F)C(=O)/C1=C\c1ccccc1F`, the displacement was 112%.
Compound `COc1ccc(Cl)cc1C(=O)Nc1nc(-c2ccc(Cl)cc2Cl)cs1` has a displacement of 9.7%.
With `O=C1NC(=Nc2ccc(O)cc2)S/C1=C\c1ccc(Cl)cc1` the displacement was 0.3%.
In the case of `CCOc1c(Br)cc(/C=C2/C(=O)N(c3ccccc3)N=C2C)cc1OC`, the displacement is reported as -0.6%.
With `N#CC(C#N)=Cc1cn(CC(=O)Nc2ccccc2)c2ccccc12` the displacement was -17.6%.
`CN(C(=O)c1cccs1)c1ccccc1C(=O)O` gave a displacement of -1.3%.
Compound `N#C/C(=C\c1ccc(-c2cccc(C(F)(F)F)c2)o1)c1ccc(Cl)cc1` has a displacement of -15.3%.
`COC(=O)c1ccc(N2C(=O)c3cccc([N+](=O)[O-])c3C2=O)cc1` showed a displacement of -0.7%.
Compound `CCOC(=O)c1c(NC(=O)CC2Nc3cc(C)c(C)cc3NC2=O)sc2c1CCCC2` (stereo not drawn) has a displacement of 48.8%.
`CN1C(=O)C(=Cc2ccc(-c3ccc(Cl)c(C(=O)O)c3)o2)C(=O)N(C)C1=O` gave a displacement of 14.5%.
With `CC(C)NC(=O)C1CC1(c1ccccc1)c1ccccc1` (stereo not drawn) the displacement was 4.7%.
Compound `COc1ccc(-n2nc3cc(C)c(NC(=O)c4cccnc4)cc3n2)cc1` has a displacement of 5.1%.
Work on `COc1ccc(CCN=Cc2c(C(F)(F)F)[nH]n(-c3nc4ccccc4s3)c2=O)cc1OC` yielded a displacement of 69.9%.
`CCOC(=O)C1=C(C)N=c2s/c(=C\c3ccc([N+](=O)[O-])cc3)c(=O)n2C1c1ccc(Cl)cc1` (stereo not drawn) was tested, and the displacement was 9.2%.
`COC(=O)c1ccccc1-c1ccc(/C=C2/SC(=S)N(CC(=O)O)C2=O)o1` showed a displacement of 5.3%.
`CN1CCN(Cc2c(O)ccc3cc(-c4nc5ccccc5[nH]4)c(=O)oc23)CC1` was tested, and the displacement was 125%.
`O=c1oc2cc(O)c([N+](=O)[O-])cc2cc1-c1csc(-c2ccc(Cl)cc2)n1` was tested, and the displacement was -11.3%.
Work on `CC(=O)Nc1nonc1-c1nc2ccccc2n1Cc1ccccc1` yielded a displacement of 49.8%.
`CCOC(=O)c1c(C)n(C)c2c1cc(O)c1ccccc12` gave a displacement of -0.3%.
In the case of `O=C(c1sc2ccccc2c1Cl)N1CCN(Cc2ccc3c(c2)OCO3)CC1`, the displacement is reported as 0.4%.
In the case of `Cc1onc(-c2ccccc2Cl)c1C(=O)Nc1sc(C)c(C)c1C(=O)OC(C)C`, the displacement is reported as -6.3%.
For `CC(=O)c1cc(F)c(N2CCN(C(=O)c3cccs3)CC2)cc1C`, the displacement was 80%.
For `O=C(CN(c1cccc([N+](=O)[O-])c1)S(=O)(=O)c1ccccc1)NCC1CCCO1` (stereo not drawn), the displacement was -4.4%.
Compound `Cc1nc2cc(-c3ccco3)[nH]n2c(=O)c1C` has a displacement of 17%.
In the case of `Cc1cccnc1NC(=O)c1cc2c(ccc3ccccc32)oc1=O`, the displacement is reported as 93%.
Compound `COc1ccc(C)cc1NC(=O)CN(Cc1ccccc1)S(=O)(=O)c1ccc(OC)c(OC)c1` has a displacement of -46.5%.
`O=C1OC(c2cccc(F)c2)=N/C1=C\c1ccc(F)cc1` was tested, and the displacement was -2.2%.
`COc1ccc([N+](=O)[O-])cc1-c1ccc(/C=C(/C#N)C(=O)Nc2cccc(Br)c2)o1` was tested, and the displacement was 7.6%.
For `Cc1ccc(C2=N/C(=C\c3ccccc3)C(=O)O2)cc1`, the displacement was -7.3%.
Work on `Cc1ccc(C(=O)Nc2cccc(NC(=O)c3ccco3)c2)cc1C` yielded a displacement of 60.4%.
Work on `Cc1c(/C=C2\C(=O)NC(=O)N(c3ccc(Cl)cc3)C2=O)c2ccccc2n1C` yielded a displacement of 104%.
`C=CCOc1ccc(/C=c2/sc3n(c2=O)C(c2ccc(OC)c(OC)c2)C(C(=O)OC)=C(C)N=3)cc1` (stereo not drawn) was tested, and the displacement was 106%.
With `O=C(Nc1c(C(=O)Nc2cccc(Cl)c2)cnn1-c1ccccc1)c1ccccc1Cl` the displacement was 83%.
With `CC(=O)N/N=C/c1cc(C)n(-c2ccc(Cl)cc2Cl)c1C` the displacement was -7.1%.
`CC(=O)NC1=NC(=O)/C(=C\c2cn(C)c3ccccc23)S1` was tested, and the displacement was 123%.
`C=C(C)CNC(=S)NC1=C(C)N(C)N(c2ccccc2)C1=C` was tested, and the displacement was -10.7%.
In the case of `Cc1ccc(NC(=S)NN2CCN(C)CC2)cc1`, the displacement is reported as 5.2%.
For `CCC1=NN2C(=N)/C(=C/c3ccc(-c4ccc(C)c(Cl)c4)o3)C(=O)N=C2S1`, the displacement was 3.9%.
`CCc1ccc(/C=C(/C#N)c2nc3ccc(C)cc3[nH]2)cc1` was tested, and the displacement was 3.2%.
In the case of `CCCCCCOc1ccc(N2C(=O)CC(NCc3ccc(OC)cc3)C2=O)cc1` (stereo not drawn), the displacement is reported as 4.5%.
Compound `C=CCNC(=O)CN(c1ccc(OC)cc1)S(C)(=O)=O` has a displacement of 1.7%.
For `Cc1cc(/C=C2\C(=O)NC(=O)N(c3ccc4c(c3)OCO4)C2=O)c(C)n1-c1cccnc1`, the displacement was 136%.
For `O=C/C(=C\Nc1ccc(S(=O)(=O)CCO)cc1)c1nc2ccccc2o1`, the displacement was 9.7%.
`O=S(=O)(Nc1nc2ccccc2nc1Nc1ccccc1)c1ccccc1` was tested, and the displacement was 16.9%.
`CCOC(=O)C(C)Oc1cc2oc(=O)cc(-c3ccccc3)c2cc1CC` (stereo not drawn) was tested, and the displacement was 11%.
`Cc1cc(N[C@@H]2O[C@@H](C)[C@H](O)[C@@H](O)[C@H]2O)c([N+](=O)[O-])cc1C` was tested, and the displacement was 6.5%.
In the case of `O=C(N/N=C/c1cccs1)c1sc2cc(Cl)ccc2c1Cl`, the displacement is reported as 7.2%.
`CCOc1ccccc1NC(=O)/C=C/c1ccc(Cl)cc1` showed a displacement of 11.4%.
Work on `Cc1ccc(/C=C(\C#N)c2nc(-c3cccc(Br)c3)cs2)o1` yielded a displacement of 164%.
With `Cc1ccc(C(=O)/C=C/c2ccc(-c3ccc(Cl)cc3)o2)cc1` the displacement was 17.9%.
For `Cc1c(NC(=O)/C=C/c2cn(-c3ccccc3)nc2-c2ccccc2)c(=O)n(-c2ccccc2)n1C`, the displacement was 70%.
Compound `O=C(Nc1ccc2nn(-c3ccc(Cl)cc3)nc2c1)c1ccccn1` has a displacement of 91%.
`Cc1ccnc(NC(=O)COc2ccc(Cl)c(C)c2)c1` gave a displacement of 1.5%.
For `Cc1ccc(OCc2nc(-c3cccnc3)no2)c(Br)c1`, the displacement was 10.7%.
In the case of `C=C(C)COc1ccc2cc(-c3nc4ccccc4s3)c(=O)oc2c1`, the displacement is reported as 66.5%.
`CS(=O)(=O)N(Cc1ccc(C(=O)Nc2ccc(CC#N)cc2)cc1)c1ccccc1` showed a displacement of -7%.
`N#CC(C#N)=Cc1cn(-c2ccccc2)nc1-c1ccc(-c2ccc([N+](=O)[O-])cc2)o1` gave a displacement of -5.9%.
With `CN1CCN(Cc2c(O)ccc3c4c(c(=O)oc23)CCC4)CC1` the displacement was -0.5%.
`CSc1ccc(/C=C(/C#N)C(=O)Nc2cccc(Br)c2)cc1` gave a displacement of 80.3%.
Work on `Cc1ccc(OCC(=O)N/N=C\c2ccc(-c3ccc(Cl)cc3)o2)cc1` yielded a displacement of 38.4%.
For `O=C(COc1ccc(Cl)cc1)Nc1ccc2c(c1)Cc1ccccc1-2`, the displacement was 5.4%.
For `COC(=O)C1=C(C)N(c2ccccc2F)C(=O)/C1=C\c1ccc(F)cc1`, the displacement was 2.3%.
With `CC(=O)Nc1nonc1-c1nc2ccccc2n1Cc1ccc([N+](=O)[O-])cc1` the displacement was 8.1%.
In the case of `COc1ccc(/C=c2/sc3nc(-c4ccc(C(C)(C)C)cc4)nn3c2=O)cc1`, the displacement is reported as 11.3%.
With `O=C(Nc1ccc2nn(-c3ccc(F)cc3)nc2c1)c1cc2ccccc2o1` the displacement was 2.5%.
With `CCCC1=NN(c2ccc([N+](=O)[O-])cc2)C(=O)/C1=C\N(C)C` the displacement was -5.5%.
`Cc1ccc(-c2csc(NC(=O)c3sc4ccccc4c3Cl)n2)c(C)c1` gave a displacement of 2.6%.
